Several values for one entry are separate records, joined by “and”; a condition that tells them apart may be missing. Identical values can stand only once. Records with an inconclusive call do not appear. More than one record can exist for a structure, and the calls need not agree. Activity calls are given as the source filed them. How the source made its calls, unless noted: active means hit-call score of the fitted dose curve at least 0.9, where 1 is the maximum; inactive means score below 0.9.

A short description of experiment [1]: ATG_PXRE_CIS: Attagene CIS-FACTORIAL HepG2 Assay for human Pregnane X Receptor Element (PXRE) (AID 2282957). The following applies: HepG2 Attagene CIS-FACTORIAL PXRE reporter, mRNA; actives raise or lower the signal. Summed up: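 HepG2 cells transiently transfected with cis-regulated multiple reporter transcription units; endogenous factor activity measured as reporter mRNA 24 h after dosing. RT-PCR, fluorescent primer extension, HpaI digestion, capillary electrophoresis; bidirectional fit versus DMSO baseline.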

Experiment [2] in a line: ATG_PPRE_CIS: Attagene CIS-FACTORIAL HepG2 Assay for human Peroxisome Proliferator-activated Response Element (PPRE) (AID 2282958). The following applies: HepG2 PPRE cis-element reporter, Attagene transcription factor profiling; actives raise or lower the signal. Summed up:
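HepG2, transient MRTU transfection (cis promoter elements, endogenous TFs). 24 h dosing. RNA → oligo(dT) RT → PCR → 6-FAM primer extension → HpaI digest → CE. Bidirectional fit vs DMSO.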

The nature of experiment [3]: ATG_RORE_CIS: Attagene CIS-FACTORIAL HepG2 Assay for human RAR-related Orphan Receptor Element (RORE) (AID 2282959). The note with it: HepG2 Attagene cis-factorial RORE reporter, mRNA; actives raise or lower the signal. Summed up:
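Transient MRTU transfection of human HepG2 liver cells (FuGene 6); 24 h compound exposure; TriZol RNA, oligo(dT) RT, PCR, FAM labeling, HpaI cut, CE fragment analysis. DMSO = negative control/baseline.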

Experiment [4] in a line: ATG_Sox_CIS: Attagene CIS-FACTORIAL HepG2 Assay for human SRY-box transcription factor (SOX) (AID 2282960). The following applies: HepG2 Attagene cis-factorial SOX reporter, mRNA; actives raise or lower the signal. Summed up:
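Endogenous factor activity in human liver HepG2 cells carrying transfected cis-regulated reporter units. RNA taken 24 h post-dose, reverse-transcribed, PCR-amplified and sized by capillary electrophoresis. Gain or loss of signal fitted relative to DMSO.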

The target of experiment [5] is Transcription factor Sp1 (Homo sapiens) (UniProt P08047). Put plainly: ATG_Sp1_CIS: Attagene CIS-FACTORIAL HepG2 Assay for human Specificity Protein 1 (Sp1) (AID 2282961). The note with it: HepG2 Sp1 cis-reporter transcription, actives raise or lower the signal. The gist of the method:
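Transient MRTU-transfected HepG2, 24 h compound exposure. Total RNA → oligo(dT) RT → PCR of reporter → 6-FAM primer extension → HpaI digest → CE. Endpoint fitted both directions vs DMSO.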

Experiment [6] can be described thus: ATG_SREBP_CIS: Attagene CIS-FACTORIAL HepG2 Assay for human Sterol Regulatory Element Binding (SREBP) (AID 2282962). The following applies: HepG2 Attagene cis-factorial SREBP reporter, mRNA; actives raise or lower the signal. The gist of the method:
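Transfected HepG2 (cis-regulated reporter library, endogenous TFs) → compound 24 h → total RNA → oligo(dT) RT → reporter-specific PCR → FAM primer extension, HpaI cut → CE fluorescence. Fit bidirectional vs DMSO.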

In experiment [7] the target is Signal transducer and activator of transcription 3 (Homo sapiens) (UniProt P40763). Put plainly: ATG_STAT3_CIS: Attagene CIS-FACTORIAL HepG2 Assay for human Signal Transducer and Activator of Transcription 3 (STAT3) (AID 2282963). The note with it: HepG2, Attagene cis-factorial STAT3 reporter transcription; actives raise or lower the signal. The gist of the method:
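HepG2 cells transiently transfected with multiple cis-element-driven reporter units report endogenous transcription factor activity. After 24 h compound exposure, reporter mRNA is measured by RT-PCR, 6-FAM labelling, HpaI digestion and capillary electrophoresis. Fitted bidirectionally versus DMSO.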

Experiment [8] can be described thus: ATG_TA_CIS: Attagene CIS-FACTORIAL HepG2 Assay for human TA Basal Promoter (AID 2282964). The following applies: HepG2 Attagene CIS-factorial TA basal promoter reporter; actives raise or lower the signal. The gist of the method:
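Read-out: fluorescent reporter-transcript fragments resolved by capillary electrophoresis after RT-PCR and HpaI digestion. Source: HepG2 cells carrying transiently transfected multi-reporter cis constructs, treated 24 h. Endpoint fitted bidirectionally relative to DMSO.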

Experiment [9] in a line: ATG_TCF_b_cat_CIS: Attagene CIS-FACTORIAL HepG2 Assay for human T-Cell-Factor with beta-catenin (TCF/b-cat) (AID 2282965). The following applies: HepG2 TCF/beta-catenin cis-reporter transcription, actives raise or lower the signal. Summed up: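 HepG2, transient MRTU transfection, cis-element-driven reporters (endogenous TFs). 24 h compound exposure. Readout: reporter mRNA by RT-PCR + 6-FAM primer extension, HpaI digest, capillary electrophoresis. Gain/loss fit vs DMSO baseline.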

The nature of experiment [10]: ATG_TAL_CIS: Attagene CIS-FACTORIAL HepG2 Assay for human TAL Basal Promoter (AID 2282966).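 Further: background control endpoint measuring basal TAL promoter reporter mRNA not a specific factor.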 The note with it: HepG2 Attagene cis-factorial TAL promoter reporter; actives raise or lower the signal. The gist of the method: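 HepG2 cells were transiently transfected with promoter-driven multiplexed reporter units and dosed for 24 h. Reporter mRNA was measured by RT-PCR with capillary electrophoresis fluorescence; bidirectional fits used DMSO as baseline, serving as a background control.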

Experiment [11] in a line: ATG_TGFb_CIS: Attagene CIS-FACTORIAL HepG2 Assay for human Transforming Growth Factor (TGF) (AID 2282967). The note with it: HepG2 Attagene CIS TGFb reporter, mRNA transcription; actives raise or lower the signal. The gist of the method:
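Transient MRTU transfection of HepG2 (FuGene 6). Dose 24 h. TriZol RNA, oligo(dT) RT, PCR, 6-FAM primer extension, HpaI cut, CE. Bidirectional fit, DMSO = baseline.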

A short description of experiment [12]: ATG_VDRE_CIS: Attagene CIS-FACTORIAL HepG2 Assay for human Vitamin D Receptor Element (VDRE) (AID 2282968). The note with it: HepG2 VDRE cis-reporter transcription, actives raise or lower the signal. The gist of the method:
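Transiently transfected HepG2 cells carrying cis-regulated reporter transcription units were exposed for 24 h. Reporter mRNA was measured by RT-PCR with fluorescent labelling and capillary electrophoresis, and fitted in both directions against DMSO.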

The target of experiment [13] is Nuclear receptor subfamily 1 group I member 3 (Homo sapiens) (UniProt Q14994). In words: ATG_CAR_TRANS: Attagene TRANS-FACTORIAL HepG2 Assay for human Constitutive Androstane Receptor (CAR) (AID 2282969; active means hit-call score of the fitted dose curve at least 0.9, where 1 is the maximum;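 further: activators raise reporter mRNA above DMSO so AC50 marks induction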). The following applies: HepG2 Attagene TRANS-FACTORIAL CAR reporter. The gist of the method:
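HepG2 cells transiently transfected with GAL4-UAS reporter units; TRANS format reads activity of exogenous chimeric NR-Gal4 protein. After 24 h dosing, reporter mRNA quantified by RT-PCR, 6-FAM labelling and capillary electrophoresis; gain of signal fitted against DMSO.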

Experiment [14] deals with Estrogen receptor (Homo sapiens) (UniProt P03372). In words: ATG_ERa_TRANS: Attagene TRANS-FACTORIAL HepG2 Assay for human Estrogen Receptor alpha (ERa) (AID 2282970; active means hit-call score of the fitted dose curve at least 0.9, where 1 is the maximum). The following applies: HepG2 Attagene TRANS ERa GAL4 reporter, mRNA. The gist of the method:
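HepG2 cells transiently transfected with multiplexed GAL4-UAS reporter units; ERa activity read via exogenous chimeric NR-Gal4 protein. After 24 hour compound exposure, reporter mRNA measured by RT-PCR with 6-FAM labelling and capillary electrophoresis; gain-of-signal fitted relative to DMSO.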

Experiment [15] has as its target X-box-binding protein 1 (Homo sapiens) (UniProt P17861). In words: ATG_Xbp1_CIS: Attagene CIS-FACTORIAL HepG2 Assay for human X-box Binding Protein 1 (XBP1) (AID 2282972). The following applies: HepG2 XBP1 cis-element reporter, Attagene multiplex; actives raise or lower the signal. The gist of the method:
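HepG2, transient MRTU transfection (cis-promoter driven), 24 h compound exposure. Total RNA → oligo(dT) RT → PCR → 6-FAM labeling → HpaI cut → CE. Bidirectional fit vs DMSO.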

The nature of experiment [16]: ATG_M_19_TRANS: Attagene TRANS-FACTORIAL HepG2 Assay for M19 Transcription Factor (Internal Marker) (AID 2282974; active means hit-call score of the fitted dose curve at least 0.9, where 1 is the maximum). The following applies: HepG2 Attagene TRANS-FACTORIAL M19 internal marker reporter. Summed up: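 Fluorescence of 6-FAM-labelled reporter cDNA fragments, separated by capillary electrophoresis, served as the readout. These derived from HepG2 cells carrying transfected GAL4-UAS reporter units after 24 h dosing, with DMSO as negative control.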

Experiment [17] can be described thus: ATG_GAL4_TRANS: Attagene TRANS-FACTORIAL HepG2 Assay for GAL4 (Internal Marker) (AID 2282976; active means hit-call score of the fitted dose curve at least 0.9, where 1 is the maximum). The following applies: HepG2 Attagene TRANS GAL4 internal marker reporter. The gist of the method: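 HepG2 cells transiently transfected with multiplexed GAL4-UAS reporter constructs were dosed for 24 h. Reporter mRNA was measured by RT-PCR, 6-FAM primer extension, HpaI digestion and capillary electrophoresis, and gain of signal was fitted relative to DMSO.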

Experiment [18] concerns the target Estrogen-related receptor gamma (Homo sapiens) (UniProt P62508). Put plainly: ATG_ERRg_TRANS: Attagene TRANS-FACTORIAL HepG2 Assay for human Estrogen-Related Receptor gamma (ERRg) (AID 2282977; active means hit-call score of the fitted dose curve at least 0.9, where 1 is the maximum;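 further: hits increase reporter signal over DMSO so potencies reflect activators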). The following applies: HepG2 Attagene TRANS reporter, ERRg transactivation. The gist of the method:
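Transfect HepG2 with multiple GAL4-UAS reporter transcription units; dose chemicals 24 h; isolate RNA, reverse-transcribe with oligo(dT), PCR-amplify, label with 6-FAM, digest with HpaI; size fragments by capillary electrophoresis. DMSO serves as negative control.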

Experiment [19] has as its target Glucocorticoid receptor (Homo sapiens) (UniProt P04150). Put plainly: ATG_GR_TRANS: Attagene TRANS-FACTORIAL HepG2 Assay for human Glucocorticoid Receptor (GR) (AID 2282978; active means hit-call score of the fitted dose curve at least 0.9, where 1 is the maximum;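 further: activators score as hits since higher reporter transcript over DMSO is fitted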). The note with it: HepG2 Attagene TRANS GR reporter, mRNA transcription. Summed up:
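Fluorescent capillary-electrophoresis quantitation of reporter mRNA is the readout, taken 24 h after dosing human HepG2 cells carrying transiently transfected GAL4-UAS reporter units activated by chimeric NR-GAL4 fusions; activity scored as induction over DMSO.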

In experiment [20] the target is Steroid hormone receptor ERR1 (Homo sapiens) (UniProt P11474). In words: ATG_ERRa_TRANS: Attagene TRANS-FACTORIAL HepG2 Assay for human Estrogen-Related Receptor alpha (ERRa) (AID 2282971; active means hit-call score of the fitted dose curve at least 0.9, where 1 is the maximum). The note with it: HepG2 Attagene TRANS reporter, ERRa transactivation. Summed up: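 HepG2 cells transiently transfected with multiplexed GAL4-UAS reporter units reading chimeric ERRa-Gal4 activity; 24 h compound exposure. Reporter mRNA measured by RT-PCR, 6-FAM labelling, HpaI digest and capillary electrophoresis; gain of signal fitted versus DMSO baseline.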
Steroid hormone receptor ERR1 (Homo sapiens), sequence (P11474 whole entry, looked up, the tested form may be a part): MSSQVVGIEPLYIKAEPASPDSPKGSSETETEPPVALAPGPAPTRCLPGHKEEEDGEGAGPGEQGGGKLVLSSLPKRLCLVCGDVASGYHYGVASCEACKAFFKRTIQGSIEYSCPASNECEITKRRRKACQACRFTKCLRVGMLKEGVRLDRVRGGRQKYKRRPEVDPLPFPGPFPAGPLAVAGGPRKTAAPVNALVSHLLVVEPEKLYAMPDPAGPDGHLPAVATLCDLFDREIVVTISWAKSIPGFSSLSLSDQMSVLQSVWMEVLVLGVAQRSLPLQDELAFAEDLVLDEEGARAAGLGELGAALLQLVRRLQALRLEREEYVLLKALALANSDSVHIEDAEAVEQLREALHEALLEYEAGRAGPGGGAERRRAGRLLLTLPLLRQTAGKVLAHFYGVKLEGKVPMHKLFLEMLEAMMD

Estrogen-related receptor gamma (Homo sapiens), sequence (P62508 whole entry, looked up, the tested form may be a part): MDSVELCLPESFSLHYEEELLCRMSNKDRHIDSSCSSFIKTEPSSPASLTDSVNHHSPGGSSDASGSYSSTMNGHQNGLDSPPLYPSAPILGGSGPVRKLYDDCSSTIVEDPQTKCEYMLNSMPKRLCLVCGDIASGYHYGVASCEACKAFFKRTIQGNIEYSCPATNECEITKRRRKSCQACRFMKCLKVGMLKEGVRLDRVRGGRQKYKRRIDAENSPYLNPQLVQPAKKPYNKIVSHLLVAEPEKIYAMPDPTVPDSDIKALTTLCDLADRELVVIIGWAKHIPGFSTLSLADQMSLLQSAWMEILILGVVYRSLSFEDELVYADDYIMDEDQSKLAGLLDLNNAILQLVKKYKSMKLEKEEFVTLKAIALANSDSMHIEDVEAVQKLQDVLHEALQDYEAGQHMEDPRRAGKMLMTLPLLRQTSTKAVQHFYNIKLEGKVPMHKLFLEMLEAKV
X-box-binding protein 1 (Homo sapiens), sequence (P17861 whole entry, looked up): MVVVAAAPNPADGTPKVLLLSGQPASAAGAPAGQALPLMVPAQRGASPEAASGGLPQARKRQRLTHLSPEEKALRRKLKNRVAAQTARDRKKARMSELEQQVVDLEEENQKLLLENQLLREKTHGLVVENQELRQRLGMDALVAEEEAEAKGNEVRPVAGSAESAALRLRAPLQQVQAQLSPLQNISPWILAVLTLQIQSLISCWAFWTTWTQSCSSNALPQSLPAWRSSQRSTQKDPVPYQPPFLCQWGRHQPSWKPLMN
Transcription factor Sp1 (Homo sapiens), sequence (P08047 whole entry, looked up): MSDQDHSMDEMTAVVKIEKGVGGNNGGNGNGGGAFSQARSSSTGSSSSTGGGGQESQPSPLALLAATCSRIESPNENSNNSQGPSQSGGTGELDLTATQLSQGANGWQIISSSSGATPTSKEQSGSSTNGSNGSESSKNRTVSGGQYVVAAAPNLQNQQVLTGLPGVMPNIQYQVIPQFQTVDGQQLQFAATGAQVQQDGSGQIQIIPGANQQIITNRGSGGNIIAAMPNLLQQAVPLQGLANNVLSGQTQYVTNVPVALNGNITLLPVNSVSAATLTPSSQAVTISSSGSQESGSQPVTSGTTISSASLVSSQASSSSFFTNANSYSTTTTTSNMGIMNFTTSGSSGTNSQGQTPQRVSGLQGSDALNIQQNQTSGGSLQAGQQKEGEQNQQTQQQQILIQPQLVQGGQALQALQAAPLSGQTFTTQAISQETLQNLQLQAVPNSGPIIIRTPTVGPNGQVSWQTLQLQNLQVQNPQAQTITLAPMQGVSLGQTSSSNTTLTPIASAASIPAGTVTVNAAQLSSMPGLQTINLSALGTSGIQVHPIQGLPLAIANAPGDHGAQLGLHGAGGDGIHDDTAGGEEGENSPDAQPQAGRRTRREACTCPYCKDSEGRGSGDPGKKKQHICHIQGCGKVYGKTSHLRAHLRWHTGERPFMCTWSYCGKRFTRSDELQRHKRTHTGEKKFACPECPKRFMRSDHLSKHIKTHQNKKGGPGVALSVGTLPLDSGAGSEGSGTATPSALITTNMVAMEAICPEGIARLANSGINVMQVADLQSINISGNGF
Nuclear receptor subfamily 1 group I member 3 (Homo sapiens), sequence (Q14994 whole entry, looked up, the tested form may be a part): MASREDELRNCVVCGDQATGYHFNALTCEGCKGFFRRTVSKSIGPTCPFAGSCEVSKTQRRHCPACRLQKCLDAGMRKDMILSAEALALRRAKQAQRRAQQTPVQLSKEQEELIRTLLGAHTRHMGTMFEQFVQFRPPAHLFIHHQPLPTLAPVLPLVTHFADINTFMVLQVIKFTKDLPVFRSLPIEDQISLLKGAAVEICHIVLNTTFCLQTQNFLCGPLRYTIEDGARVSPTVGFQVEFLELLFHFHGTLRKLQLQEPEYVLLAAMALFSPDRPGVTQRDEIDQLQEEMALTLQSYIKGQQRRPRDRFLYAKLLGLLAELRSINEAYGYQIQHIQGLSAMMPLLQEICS
Estrogen receptor (Homo sapiens), sequence (P03372 whole entry, looked up, the tested form may be a part): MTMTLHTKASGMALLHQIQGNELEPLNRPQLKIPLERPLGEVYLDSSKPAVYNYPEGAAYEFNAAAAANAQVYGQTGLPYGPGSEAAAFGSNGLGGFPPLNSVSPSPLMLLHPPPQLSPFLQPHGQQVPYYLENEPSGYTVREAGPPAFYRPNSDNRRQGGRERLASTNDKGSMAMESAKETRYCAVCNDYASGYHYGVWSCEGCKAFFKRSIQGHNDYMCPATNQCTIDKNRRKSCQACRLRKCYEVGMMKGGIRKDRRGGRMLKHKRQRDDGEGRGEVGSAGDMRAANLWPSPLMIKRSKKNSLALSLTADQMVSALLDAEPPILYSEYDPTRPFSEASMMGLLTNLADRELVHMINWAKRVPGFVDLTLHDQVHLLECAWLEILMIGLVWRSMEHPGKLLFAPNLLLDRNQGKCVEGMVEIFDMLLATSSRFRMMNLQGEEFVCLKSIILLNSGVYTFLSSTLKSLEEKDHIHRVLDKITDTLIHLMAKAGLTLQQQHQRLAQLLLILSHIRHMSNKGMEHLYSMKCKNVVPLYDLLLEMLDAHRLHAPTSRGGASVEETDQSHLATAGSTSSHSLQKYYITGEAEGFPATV
Signal transducer and activator of transcription 3 (Homo sapiens), sequence (P40763 whole entry, looked up): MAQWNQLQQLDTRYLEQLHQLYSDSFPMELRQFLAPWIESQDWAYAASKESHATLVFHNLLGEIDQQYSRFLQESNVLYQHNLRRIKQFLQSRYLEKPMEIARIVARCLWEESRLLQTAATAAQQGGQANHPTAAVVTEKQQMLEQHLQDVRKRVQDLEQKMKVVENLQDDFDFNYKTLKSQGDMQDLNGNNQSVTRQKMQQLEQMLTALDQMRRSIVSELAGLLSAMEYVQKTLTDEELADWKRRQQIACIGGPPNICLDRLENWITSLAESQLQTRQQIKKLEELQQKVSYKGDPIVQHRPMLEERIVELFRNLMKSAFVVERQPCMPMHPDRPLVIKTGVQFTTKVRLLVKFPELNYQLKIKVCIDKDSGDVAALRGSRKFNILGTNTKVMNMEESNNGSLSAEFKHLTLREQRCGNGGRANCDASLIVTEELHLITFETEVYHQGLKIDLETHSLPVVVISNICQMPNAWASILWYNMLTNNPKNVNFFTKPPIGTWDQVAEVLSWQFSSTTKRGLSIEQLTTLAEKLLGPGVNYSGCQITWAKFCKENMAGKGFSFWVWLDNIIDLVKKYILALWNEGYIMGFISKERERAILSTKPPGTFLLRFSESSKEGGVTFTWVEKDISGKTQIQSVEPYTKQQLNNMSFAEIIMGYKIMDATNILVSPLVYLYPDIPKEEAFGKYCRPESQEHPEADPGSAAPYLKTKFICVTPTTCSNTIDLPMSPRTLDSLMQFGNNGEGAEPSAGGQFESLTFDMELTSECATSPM
Glucocorticoid receptor (Homo sapiens), sequence (P04150 whole entry, looked up, the tested form may be a part): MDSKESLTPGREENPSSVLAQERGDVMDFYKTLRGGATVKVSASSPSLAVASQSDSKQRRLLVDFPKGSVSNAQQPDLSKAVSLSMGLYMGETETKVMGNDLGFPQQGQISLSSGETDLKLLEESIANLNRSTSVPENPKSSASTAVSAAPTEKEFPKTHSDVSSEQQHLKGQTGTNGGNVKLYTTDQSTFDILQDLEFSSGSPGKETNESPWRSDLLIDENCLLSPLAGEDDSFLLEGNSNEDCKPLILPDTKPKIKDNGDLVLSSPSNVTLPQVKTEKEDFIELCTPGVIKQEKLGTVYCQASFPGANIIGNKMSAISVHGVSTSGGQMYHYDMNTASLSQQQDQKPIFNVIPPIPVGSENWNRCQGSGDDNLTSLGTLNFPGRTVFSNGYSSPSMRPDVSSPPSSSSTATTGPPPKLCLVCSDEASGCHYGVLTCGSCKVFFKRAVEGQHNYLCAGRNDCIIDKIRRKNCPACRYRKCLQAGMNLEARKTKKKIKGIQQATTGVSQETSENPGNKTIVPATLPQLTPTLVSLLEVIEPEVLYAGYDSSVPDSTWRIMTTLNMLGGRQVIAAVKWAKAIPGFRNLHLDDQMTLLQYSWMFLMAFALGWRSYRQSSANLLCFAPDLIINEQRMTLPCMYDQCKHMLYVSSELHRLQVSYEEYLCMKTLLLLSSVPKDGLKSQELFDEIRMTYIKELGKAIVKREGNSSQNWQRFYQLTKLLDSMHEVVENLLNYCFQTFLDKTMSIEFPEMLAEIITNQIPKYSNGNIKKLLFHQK

Broadly, the AC50 is the concentration giving half of the maximal activity seen. `CCOC=C(C(=O)OCC)C(=O)OCC`: the AC50 in [1] is 27.6 µM (active). Besides, the molecule was classed as inactive in experiment [2], in experiment [3], in [4], in experiment [5], in [6] and in experiment [7]. Moreover, the molecule was called inactive in [8], in experiment [9], in experiment [10], in experiment [11], in experiment [12] and in [13]. In addition, the outcome in [14], in [15], in [16] and in [17] was inactive.
Regarding `Oc1cccc2c(O)cccc12`, the AC50 was 27.1 µM (active) in [1] and 11.1 µM (active) in experiment [14]. The molecule was called inactive in experiment [2], in [3], in experiment [4], in experiment [5], in experiment [6] and in [7]. Also, the molecule was classed as inactive in experiment [8], in experiment [9], in experiment [10], in experiment [11], in experiment [12] and in experiment [13]. The result in experiment [15], in experiment [17], in experiment [18] and in experiment [19] was inactive.
Regarding `O=C(O)C(F)(F)OC(F)(F)C(F)(F)OC(F)(F)C(F)(F)OC(F)(F)C(F)(F)C(F)(F)C(F)(F)F`, the AC50 was 11.1 µM (active) and 4.38 µM (active) in [1]; 13.1 µM (active) and 22.1 µM (active) in experiment [2]; 45.4 µM (active) and 21.6 µM (active) in experiment [3]; 37.3 µM (active) in experiment [4]; 31.8 µM (active) in [5]; 25.9 µM (active) and 24.4 µM (active) in [9]. For the same molecule, the AC50 was 13.1 µM (active) and 30 µM (active) in experiment [12]; 41.2 µM (active) and 25.4 µM (active) in experiment [15]. Further, the outcome in [4], in experiment [5], in [6], in [8], in [10] and in experiment [11] was inactive. Also, the outcome in [13], in experiment [20], in experiment [16], in [17] and in experiment [18] was inactive.

For the origin of these results see PubChem BioAssay (EPA / NIEHS).
